Among all 360,000 compounds or so, about 10,000 (2.8%) were called active. Inconclusive results (about 4%) are left out. Calls follow the shape of the dose curve; as a rule, active = well fitted inhibition curve with a large enough effect; inconclusive = small, poorly fitted or top-dose-only effect; inactive = flat fitted curve, though single readings scatter. What follows is part of a selection rich in actives, with near analogues and random picks from the rest.
biological target: Serine/threonine-protein kinase PLK1 (Homo sapiens) (UniProt P53350); test: qHTS for Inhibitors of PLK1-PDB (polo-like kinase 1 - polo-box domain): Primary Screen; conditions: Plk1 PBD binding of FITC phosphopeptide, fluorescence polarization; also: nearly all actives have a fitted effect of over 65% in size; as to max response, negative = inhibition: series mostly up to about 57 µM
% is scaled to controls: 0 for no effect and ±100 for the full control effect; potency is read from the fitted curve at half-maximal effect.

Serine/threonine-protein kinase PLK1 (Homo sapiens), sequence (P53350 whole entry, looked up, the tested form may be a part): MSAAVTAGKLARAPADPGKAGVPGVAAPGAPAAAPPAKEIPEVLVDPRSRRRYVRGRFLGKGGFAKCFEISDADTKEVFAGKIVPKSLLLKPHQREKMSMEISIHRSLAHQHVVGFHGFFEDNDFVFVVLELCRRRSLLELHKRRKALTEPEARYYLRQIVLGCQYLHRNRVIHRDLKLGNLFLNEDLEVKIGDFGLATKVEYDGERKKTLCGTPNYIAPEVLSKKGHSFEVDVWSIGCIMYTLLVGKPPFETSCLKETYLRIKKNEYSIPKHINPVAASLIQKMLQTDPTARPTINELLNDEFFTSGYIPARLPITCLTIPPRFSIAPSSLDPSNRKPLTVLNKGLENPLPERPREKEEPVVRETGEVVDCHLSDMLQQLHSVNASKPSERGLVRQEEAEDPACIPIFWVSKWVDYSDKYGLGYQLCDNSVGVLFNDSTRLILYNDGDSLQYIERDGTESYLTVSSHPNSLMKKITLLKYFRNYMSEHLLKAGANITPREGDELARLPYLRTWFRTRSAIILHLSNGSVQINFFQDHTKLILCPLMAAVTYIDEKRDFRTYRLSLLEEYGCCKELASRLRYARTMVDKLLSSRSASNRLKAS

SMILES | max response, negative = inhibition | Potency
CCOc1cc(C(=S)N2CCOCC2)ccc1OS(=O)(=O)c1ccc(Br)cc1 | -16.5% (inactive) | 
CCOc1ccc(-c2cc(C(=O)N/N=C/c3ccc(O)cc3)c3ccccc3n2)cc1 | 1.12% (inactive) | 
CC(C)Sc1nnc([C@H](Cc2ccccc2)NC(=O)OC(C)(C)C)o1 |  | 23.8 µM (active)
Cc1ccc(-c2nc3ccc(Br)cn3c2Cc2ccccc2C(F)(F)F)cc1 | -28.5% (inactive) | 
Cc1ccc(NC(=O)[C@H](Cc2ccccc2)NC(=O)CC[C@H]2O[C@@H](n3ccc(=O)[nH]c3=O)[C@H](O)[C@@H]2O)cc1C | -5.11% (inactive) | 
CC(C)Cn1cc(-c2cncc3nccn23)cn1 | -13.4% (inactive) | 
CCNC(=O)c1cnn(-c2ccccc2)c1-c1ccccc1 | -11.7% (inactive) | 
CCc1ccc(NC(=O)C(=O)NNC(=O)c2cccs2)cc1 | -20.4% (inactive) | 
COc1ccc(N(C)C(=O)CCS(=O)(=O)c2cccc3nsnc23)cc1 | -20.6% (inactive) | 
CCOC(=O)C1(CCOC)CCN(Cc2ccc(C(=O)OC)cc2)CC1 | -4.26% (inactive) | 
Nc1cc(N)nc(SCC(=O)Nc2cccc(S(=O)(=O)N3CCCCC3)c2)n1 | -3.4% (inactive) | 
O=C(CSC1=NCCS1)Nc1nc(-c2ccccc2)cs1 | -11.4% (inactive) | 
COc1cccc(NC(=O)CCc2nnc3ccc(N4CCC(C)CC4)nn23)c1 |  | 26.7 µM (active)
OC(c1ccc(F)cc1)c1ncc(-c2cccc(C(F)(F)F)c2)[nH]1 (stereo not drawn) | 1.19% (inactive) | 
Cc1cc(/C=C2/C(=N)N3C(=NC2=O)SN=C3S(C)(=O)=O)c(C)n1-c1ccccc1 |  | 26.7 µM (active)
CCOC(=O)C1CCCN(C(=O)c2ccc(N(C)C)cc2)CC1 (stereo not drawn) | -4.5% (inactive) | 
O=C(c1cc(-c2ccc(F)cc2)on1)N1CCN(c2ccc(F)cc2)CC1 |  | 26.7 µM (active)
Cc1oc(-c2cccc(Cl)c2)[n+]([O-])c1C |  | 29.9 µM (active)
COc1ccc(C2=NN(C(=O)CCC(=O)O)C(c3cccs3)C2)cc1OC (stereo not drawn) | -7.47% (inactive) | 
C[C@H](CO)N1C[C@H](C)[C@H](CN(C)C(=O)Nc2ccc3c(c2)OCO3)Oc2ncc(Br)cc2C1=O | -14.4% (inactive) | 
CCOc1ccc2c(c1)c(=O)c(S(=O)(=O)c1ccc(C)cc1)cn2CC |  | 26.7 µM (active)
Cc1cccc(NC(=O)c2nc(S(=O)(=O)Cc3ccccc3)ncc2Cl)c1 |  | 8.44 µM (active)

SMILES | max response, negative = inhibition | Potency
C[C@H]1CN([C@@H](C)CO)S(=O)(=O)c2ccc(-c3cccc(F)c3)cc2O[C@@H]1CN(C)C | 2.78% (inactive) | 
COc1ccc(CNC(=O)C2CCN(S(C)(=O)=O)CC2)cc1 |  | 21.2 µM (active)
COc1cc(/C=N/Nc2ccc(C)cc2)cc(Br)c1O |  | 29.9 µM (active)
Nc1ncnc2c1ncn2[C@@H]1O[C@H](C(=O)NS(=O)(=O)c2c(Cl)nc3sccn23)[C@@H](O)[C@H]1O | -12.2% (inactive) | 
Cc1cccc(NC(=S)N2CCC(c3nc4ccccc4s3)CC2)c1 | -1.09% (inactive) | 
O=C(NC(=S)Nc1ccccc1C(=O)O)c1ccc(-c2ccc(Br)cc2)o1 |  | 13.4 µM (active)
COC(=O)c1ccccc1N=NNc1ccc([N+](=O)[O-])cc1 | 0.193% (inactive) | 
CCCCNC(=O)OC1CC2CC1[C@H]1CCCCN1C2=O (stereo partly drawn) | -1.73% (inactive) | 
COc1ccc(S(=O)(=O)N2CCCCC2c2cc(C(=O)NCc3ccc(F)cc3)no2)cc1 (stereo not drawn) | 4.51% (inactive) | 
Cc1ccc(C(=O)Nc2c(C#N)c(C)c(C)n2Cc2ccccc2)cc1 | -3.45% (inactive) | 
Cc1nn(-c2ccccc2)c(Cl)c1/C=C/C(=O)c1ccc(O)cc1 | -17.2% (inactive) | 
CC1(C(=O)NS(=O)(=O)Cc2cccc(Cl)c2)CCN1C(=O)Cc1ccc(Cl)cc1Cl (stereo not drawn) | -4.29% (inactive) | 
CCOc1ccc(C2C(C#N)=C(N)N(N(C)C)C3=C2C(=O)CCC3)cc1 (stereo not drawn) | -4.98% (inactive) | 
Cc1cccc(C)c1NC(=O)C1CCCN1C(=O)OC(C)(C)C (stereo not drawn) |  | 23.8 µM (active)
COc1ccc(C(C#N)=C2C=CC(=NO)c3ccccc32)cc1 | -0.254% (inactive) | 
O=c1[nH]c(SCc2cccc(F)c2)nc2ccccc12 | -13.9% (inactive) | 
O=C(Nc1ccccc1-c1ccccc1)c1ccccc1[N+](=O)[O-] | -3.58% (inactive) | 
CCCCCc1c(-c2ccc(OC)c(OC)c2)ncn1CCc1ccccc1OC | -4.35% (inactive) | 
COc1ccc(C(CNC(=O)c2ccc(OCc3cscn3)cc2)N2CCCC2)cc1 (stereo not drawn) | 3.78% (inactive) | 
CCn1c(=S)sc2c(=O)n(CC(=O)Nc3cccc(Br)c3)c(C)nc21 | 5.75% (inactive) | 
O=C(Nc1ccc(F)cc1)c1ccc(S(=O)(=O)NCc2cccnc2)cc1 | -1.16% (inactive) | 
Cc1nc2c(C(=O)NCc3ccc4c(c3)OCO4)c[nH]n2c(=O)c1Cc1ccccc1F |  | 21.2 µM (active)

SMILES | max response, negative = inhibition | Potency
CCCc1nc2ccccc2n1C(C)C(=O)NC(C)(C)C (stereo not drawn) | -5.55% (inactive) | 
CC(C)(C)C(=O)CSc1nc2ccccc2o1 | -18% (inactive) | 
COc1ccc2cc1Oc1ccc(cc1)C[C@H]1c3cc(c(OC)cc3CCN1C)Oc1c(O)c(OC)cc3c1[C@H](C2)N(C)CC3 | -6.01% (inactive) | 
CCCC(=O)N1CCC1(C)C(=O)Nc1ccc(-n2cncn2)cc1 (stereo not drawn) | -11.3% (inactive) | 
CC(=O)OC[C@@H]1CN(Cc2ccccc2)C[C@H](n2cnc3c(NCc4ccco4)ncnc32)O1 | 1.29% (inactive) | 
COc1ccc(NC(=O)C2Cc3c(-c4ccc5c(c4)OCO5)ccnc3O2)cn1 (stereo not drawn) | -5.75% (inactive) | 
CCOC(=O)[C@]12CCCC=C1N(CCC1=CCCCC1)C(=O)[C@H](CC(=O)NCCCCc1ccccc1)C2 | -2.05% (inactive) | 
CC1Cc2[nH][nH]c(=O)c2C(C2CC2)O1 (stereo not drawn) | -23.1% (inactive) | 
O=C(O)c1ccccc1-c1ccccc1C(=O)NCc1cccnc1 | -5.72% (inactive) | 
CCn1c(SCC(=O)N/N=C/c2ccccc2OCC(=O)O)nnc1-c1ccc(C(C)(C)C)cc1 | 5.13% (inactive) | 
CC1(C(=O)NS(=O)(=O)Cc2cccc(Cl)c2)CCN1C(=O)Cc1ccccc1 (stereo not drawn) | 0.171% (inactive) | 
COc1ccc(/C=N/N=C2/C(=O)Nc3ccccc32)cc1O |  | 23.8 µM (active)
O=C(NC(=S)Nc1ccc(S(=O)(=O)N2CCOCC2)cc1)c1ccccc1[N+](=O)[O-] |  | 33.6 µM (active)
O=C(NC(c1ccc(Cl)cc1)c1cnccn1)C1CCN(Cc2ccc(Cl)cc2)CC1 (stereo not drawn) | 2.32% (inactive) | 
Cc1ccc([C@H]2C[C@H](O)[C@@H](n3cc(COC(=O)c4ccccc4)nn3)CN2CC2CCCCC2)cc1 | 7.82% (inactive) | 
CC(C)OC(=O)c1cc(NC(=O)C2C3CCC(O3)C2C(=O)O)cc(C(=O)OC(C)C)c1 (stereo not drawn) | -3.95% (inactive) | 
N#Cc1c(-c2ccccc2)nc(SCc2ccc([N+](=O)[O-])cc2)[nH]c1=O |  | 26.7 µM (active)
CC1CC(=O)N(CC(=O)Nc2cccc(Cl)c2)c2ccccc2S1(=O)=O (stereo not drawn) | -2.47% (inactive) | 
COc1ccccc1CNc1nc(Nc2ccccc2Cl)c2sccc2n1 | 5.05% (inactive) | 
CSc1ccc(CN2CCC2(C)C(=O)NCc2ccccc2Br)cc1 (stereo not drawn) | 2.74% (inactive) | 
CCc1ccc(C2C(C#N)=C(N)N(N(C)C)C3=C2C(=O)CCC3)s1 (stereo not drawn) | 2.14% (inactive) | 
CCOC(=O)COc1nc(C)cc(C(F)(F)F)c1C#N | -6.94% (inactive) | 

SMILES | max response, negative = inhibition | Potency
O=C(Nc1cccc2ccccc12)c1[nH]c(-c2ccccc2)c2c1C(=O)N(C1CC1)C2=O | -21.7% (inactive) | 
O=C(/C=C/[C@H]1O[C@@H](n2cnc3c(NC(=O)c4ccccc4)ncnc32)[C@H](O)[C@@H]1O)NCc1ccccc1 | -4.8% (inactive) | 
O=c1[nH]c2ccccc2n2c(-c3ccccc3)nnc12 |  | 0.947 µM (active)
O=C(NCCS(=O)(=O)N1CCN(c2ccccc2)CC1)c1ccco1 | -3.4% (inactive) | 
O=c1cc(CN2CCCCCCC2)c2c(ccc3ccccc32)o1 | -3.34% (inactive) | 
COc1ccc(NC(=O)C2=NNC(=O)CC2)cc1S(=O)(=O)N1CCCCC1 |  | 16.8 µM (active)
Cc1sc2ncn(CC(=O)NCCCC(=O)N(C)Cc3ccccc3)c(=O)c2c1C |  | 26.7 µM (active)
COC(=O)c1ccc2c(c1)S(=O)(=O)NC2C (stereo not drawn) | -7.33% (inactive) | 
COc1ccc(C(NC(=O)C2CCN(CCCc3ccccc3)CC2)c2cccs2)cc1 (stereo not drawn) | -15.3% (inactive) | 
COc1cccc(-c2cc(NC(C)=O)c3ncc(-c4cccc(C(C)=O)c4)n3c2)c1 | -19.9% (inactive) | 
Cn1nc(N)c2ncc(C(Cl)(Cl)Cl)nc21 | -4.91% (inactive) | 
O=C(NC(c1ccc(-c2ccccc2)cc1)c1cnccn1)C1CCN(CCOc2ccc(Cl)cc2Cl)CC1 (stereo not drawn) | -2.44% (inactive) | 
COc1ccc2cc(C3=CC(=O)C[C@H](c4ccc5c(c4)OCO5)C3)ccc2c1 | 4.54% (inactive) | 
CCN1C(=O)C(CC(=O)Nc2cc(C)ccc2C)SC1=Nc1ccc(S(N)(=O)=O)cc1 (stereo not drawn) | -2.89% (inactive) | 
COc1ccc(CNC(=O)CN2C(=O)c3ccccc3S2(=O)=O)cc1 |  | 26.7 µM (active)
CC(CCc1ccccc1)NC(=O)c1ccc(Br)o1 (stereo not drawn) | -7.05% (inactive) | 
C=CCOc1c(Br)cc(/C=N\n2nnnc2N)cc1OC | -13.9% (inactive) | 
COc1ccc(/C=C2/C(=O)N(c3ccccc3)N=C2C)c(OC)c1 |  | 18.9 µM (active)
CCCCNC(=O)C1CCC(CNS(=O)(=O)c2ccc(NC(C)=O)cc2)CC1 (stereo not drawn) | -1.34% (inactive) | 
COc1cc(Cn2c3ccc(NC(=O)CC(C)c4ccccc4)cc3c(=O)n2C)ccc1F (stereo not drawn) | -6.73% (inactive) | 
O=C(CCCN1CCc2[nH]c3ccc(F)cc3c2C1)c1ccc(F)cc1 | -6.15% (inactive) | 
Cc1ccc(S(=O)(=O)/N=C(/Nc2ccccn2)c2ccc(Cl)cc2)cc1 | -1.19% (inactive) | 

Source: PubChem BioAssay AID720504 (National Center for Advancing Translational Sciences (NCATS), 2013)
